# Laboratory results: PubChem BioAssay (NCI)
# The panel holds about 83,000 compounds, 20% with a hit somewhere; the sample as a whole holds those more often.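 Single-dose data. Exposure time 48 hours. Values below 10 considered active.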 A number with no mark means an inactive call. Active and inactive are the calls of the source.
# Legend:
# Assay in all cases: NCI-60 one-dose screen, 48 h (100 = growth as untreated, 0 = no growth, -100 = all killed)
# Conditions in all cases: 10 µM unless noted
# NCI-H23 lung = system: NCI-H23 lung
# NCI-H226 lung = system: NCI-H226 lung
# NCI-H322M lung = system: NCI-H322M lung
# HOP-62 NSCLC = system: HOP-62 NSCLC
# NCI-H460 lung = system: NCI-H460 lung
# HOP-92 NSCLC = system: HOP-92 NSCLC
# NCI-H522 lung = system: NCI-H522 lung
# 786-0 renal = system: 786-0 renal
# COLO 205 colon = system: COLO 205 colon
# DU-145 prostate = system: DU-145 prostate
# K-562 leukemia = system: K-562 leukemia
# MALME-3M melanoma = system: MALME-3M melanoma
# MDA-MB-231 breast = system: MDA-MB-231 breast
# RXF 393 renal = system: RXF 393 renal
# SF-268 CNS = system: SF-268 CNS
# SF-295 CNS = system: SF-295 CNS
# SF-539 CNS = system: SF-539 CNS
# UACC-257 melanoma = system: UACC-257 melanoma
# M14 melanoma = system: M14 melanoma
# A549/ATCC NSCLC = system: A549/ATCC NSCLC
SMILES,growth (NCI-H23 lung),growth (NCI-H226 lung),growth (NCI-H322M lung),growth (HOP-62 NSCLC),growth (NCI-H460 lung),growth (HOP-92 NSCLC),growth (NCI-H522 lung),growth (786-0 renal),growth (COLO 205 colon),growth (DU-145 prostate),growth (K-562 leukemia),growth (MALME-3M melanoma),growth (MDA-MB-231 breast),growth (RXF 393 renal),growth (SF-268 CNS),growth (SF-295 CNS),growth (SF-539 CNS),growth (UACC-257 melanoma),growth (M14 melanoma),growth (A549/ATCC NSCLC) [%]
Cc1cc2nc3c4cc(O)ccc4n(CCN(C)C)c3nc2cc1C,-35.3% (active),-24.6% (active),-11% (active),3.06% (active),3.73% (active),21.1%,-13.5% (active),5.67% (active),-40.6% (active),6.38% (active),7.53% (active),-61.6% (active),-5.62% (active),-54% (active),9.22% (active),-19.8% (active),-13.1% (active),-15.1% (active),-33.7% (active),
NC1=NN=C2N(N)C(=O)c3cnn(-c4ccccc4)c3N2c2nc(-c3ccccc3)cc(-c3ccccc3)c21,94.1%,87.4%,103%,96.8%,103%,96.7%,74.9%,104%,116%,108%,92.9%,120%,89.4%,138%,105%,94.6%,103%,108%,99.2%,
c1ccc2[nH]c(-c3cc(-c4ccc5c(c4)OCO5)n[nH]3)nc2c1,68.8%,70.7%,67.1%,62.6%,46.4%,119%,32.9%,55.7%,70.3%,69.1%,36.3%,38.2%,65%,59.6%,70.5%,,52.4%,66.4%,45.8%,
COC(=O)[C@]12CC[C@@H](C)[C@H](C)[C@@H]1C1=CC(=O)[C@@H]3[C@@]4(C)C[C@@H](OC(C)=O)[C@H](OC(C)=O)[C@@](C)(COC(C)=O)[C@@H]4C(=O)C[C@@]3(C)[C@]1(C)CC2,45.4%,41.8%,82.6%,58.2%,32.4%,18.1%,47.6%,68.5%,39.5%,73%,,44.6%,41.6%,64.5%,73.8%,51.6%,72.3%,,29.5%,42.5
O=C1CCC/C=C\C[C@H]2C=C(Cl)C(=O)/C2=C/C[C@H](CCCCC(F)(F)F)OC(=O)CCC/C=C\C[C@H]2C=C(Cl)C(=O)/C2=C/C[C@H](CCCCC(F)(F)F)O1,-35.2% [7.5 µM] (active),-19.3% [7.5 µM] (active),-36.9% [7.5 µM] (active),-29.9% [7.5 µM] (active),-33.2% [7.5 µM] (active),-58.4% [7.5 µM] (active),-62.2% [7.5 µM] (active),-55% [7.5 µM] (active),-57.2% [7.5 µM] (active),0.342% [7.5 µM] (active),1.45% [7.5 µM] (active),-18.2% [7.5 µM] (active),-22.9% [7.5 µM] (active),-92% [7.5 µM] (active),6.24% [7.5 µM] (active),-37.6% [7.5 µM] (active),-12.5% [7.5 µM] (active),-55.3% [7.5 µM] (active),-62.1% [7.5 µM] (active),
COc1cc(-c2c(C#N)c(-c3cccs3)nc3c2c(-c2ccccc2)nn3-c2ccccc2)ccc1O,98.4%,91.2%,96.6%,74.5%,77.5%,93.5%,69.8%,85.4%,89.7%,85.6%,66.2%,87.2%,87.8%,94.4%,80.4%,98.2%,93.5%,81.3%,89.3%,
O=C1C(=O)c2ccccc2C(O)=C1CCCc1ccc(C2CCCCC2)cc1,36.9%,47.1%,81.3%,44%,7.15% (active),40.7%,54.7%,30.8%,42.6%,39.2%,32.8%,87.9%,52.1%,67.2%,38.1%,39.7%,29.2%,34.9%,56.3%,
C#CCN=C[C@]12CC[C@@H](C(=C)C)[C@@H]1[C@H]1CC[C@@H]3[C@@]4(C)CCC(=O)C(C)(C)[C@@H]4CC[C@@]3(C)[C@]1(C)CC2,50.5%,73.2%,103%,88.8%,70.8%,65.4%,51%,74.9%,65.8%,67.9%,28.1%,81.8%,83.8%,80.3%,71.3%,68.5%,80.2%,55.6%,63.1%,
COc1ccc(-c2n/c(=C\c3c(O)[nH]c4ccc(OC)cc34)cc3c2=Nc2ccccc2-3)cc1,-7.74% (active),89.2%,97.8%,83.4%,-32.2% (active),72.1%,76%,-82.3% (active),88.9%,-2.21% (active),-32.8% (active),,39%,,-33.3% (active),,-48% (active),83.6%,-40.5% (active),19.3
Fc1ccc(Nc2ccc3c(OCCCN4CCOCC4)cccc3n2)cc1F,79%,64.6%,73.3%,89.6%,55.7%,63.9%,83.8%,74%,-7.44% (active),76.9%,1.64% (active),70.3%,29.8%,80.5%,71.3%,78.3%,52.2%,94%,69.2%,
CC(C)=CCC[C@](C)(O)[C@H]1CC[C@]2(C)[C@@H]1CC[C@@H]1[C@@]3(C)C/C(=C/c4ccc(Br)cc4)C(=O)C(C)(C)[C@@H]3CC[C@]12C,85.3%,82.7%,101%,98.5%,96.3%,75.5%,96.4%,93.8%,99.1%,85.6%,85.2%,88.7%,85.8%,92.9%,92.6%,101%,99.5%,91.2%,80.3%,
COc1ccc(/C(=C\c2ccc3c(c2)OCO3)C(=O)Nc2nc3ccccc3s2)cc1OC,95.1%,86.9%,91.4%,94.2%,102%,91.4%,89.5%,83.7%,110%,105%,83.9%,,109%,88.4%,83.2%,,93.8%,105%,92.7%,91.5
Nc1nc(N)c2nc3c(nc2n1)CCCCCCCCCC3,37.1%,102%,59.1%,58.1%,14.3%,79.7%,53.8%,31.9%,54.1%,53.6%,29.1%,79.1%,84.9%,80%,42.1%,,59.6%,55.5%,33.1%,
COc1ccc(C2CC(=O)c3c(nc4ccc(Cl)cc4c3N)C2)cc1 (stereo not drawn),102%,104%,104%,109%,104%,98.3%,100%,97%,114%,101%,93.4%,106%,114%,99.3%,108%,95.4%,107%,113%,103%,
Cc1cc(N2CCCCC2)nc(N(CCNc2ccnc3cc(Cl)ccc23)Cc2ccco2)n1,9.31% (active),80.1%,68.9%,24.3%,8.11% (active),52%,19.1%,23.4%,-13.7% (active),46.4%,2.04% (active),40.2%,32.9%,33.3%,60.7%,48.7%,30.7%,88%,9.4% (active),
Nc1nc2c3ccncc3cc(-c3cccc(Cl)c3)c2c2cnccc12,66.8%,33.1%,70.4%,44.1%,12.9%,50.3%,48.4%,21.3%,20.9%,40.5%,17.1%,57%,52.8%,10.4%,49.5%,31.4%,30.1%,59%,45.7%,
